Hits are enriched below; roughly 1.2% of the tested compounds scored in any of these assays.
PfHsp40 yeast: rescue of PfHsp40-mediated yeast toxicity. growth rescue, % at 12.5 µM. hit rate 0.68% among 340,000. S. cerevisiae expressing PfHsp40, growth rescue, ATP luminescence. AID 504582; in the data active = growth rescue above about 28%, passing the limit was not always enough;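 also: yeast W303a lacking pdr1 and pdr3 grown in galactose medium; growth measured after three days at 30 °C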
Yp Topo-I inh: Y. pestis Topo-I inhibition via cleavage products; Y. pestis Topo-I cleavage product accumulation, plate reader; activity, % at 10 µM; hit rate 0.064% among 360,000; in the data active = activity above about 50%, passing the limit was not always enough
PrP 5UTR inh: inhibition of PrP 5' UTR reporter expression. cell-based PrP 5' UTR mRNA reporter, plate reader. AID 488862. hit rate 0.35% among 340,000. inhibition, % (no concentration beside the values); in the data active = inhibition above about 52%; also: 0 = median of the neutral control wells
TcdB GH inh: TcdB glycohydrolase inhibition. P18177. TcdB glycohydrolase enzymatic assay, plate reader. inhibition, % at 9.99 µM. hit rate 0.24% among 350,000. AID 652162; in the data active = inhibition above about 10%
BioA inh: blocks M. tuberculosis BioA enzyme activity; AID 602481; hit rate 0.096% among 360,000; inhibition, % at 9.99 µM; purified M. tuberculosis BioA enzyme, plate reader; in the data active = inhibition above about 40%
FadD28 binding: blocks FadD28 binding to the bisubstrate probe | fluorescence polarization | inhibition, % at 12.5 µM | hit rate 0.22% among 360,000 | AID 588549; in the data active = inhibition above about 8.5%, passing the limit was not always enough
* = called active by the depositor; ! = not active in a repeat.

`COc1ccc(C(=O)N/N=C\c2ccoc2)cc1` gave PfHsp40 yeast -1, Yp Topo-I inh 7, PrP 5UTR inh -16, TcdB GH inh 1, BioA inh 21 and FadD28 binding 1.
`COc1ccc([N+](=O)[O-])cc1NC(=O)C(C)OC(=O)c1ccccc1C(=O)c1ccc(Cl)cc1` (stereo not given) gave PfHsp40 yeast 72*, Yp Topo-I inh 18, PrP 5UTR inh -8, TcdB GH inh 0 and FadD28 binding -4.
For O=c1cnn([C@@H]2O[C@H](CO)[C@@H](O)[C@H]2O)c(=O)[nH]1 the results were PfHsp40 yeast 61*, Yp Topo-I inh -1, PrP 5UTR inh 34, BioA inh -1 and FadD28 binding -2.
Screening COC(=O)N(C)c1nc2ccccc2s1 returned PfHsp40 yeast 0, Yp Topo-I inh 0, PrP 5UTR inh -40, BioA inh -1 and FadD28 binding 0.
Screening CCCCc1ccc(-c2ccc(Br)cc2)nc1 returned PfHsp40 yeast 0, Yp Topo-I inh 5, PrP 5UTR inh -95, TcdB GH inh 1, BioA inh -1 and FadD28 binding -3.
For COc1ccc(C(=O)On2c(-c3ccc(Br)cc3)nc3ccccc3c2=O)cc1 the results were PfHsp40 yeast 375*, Yp Topo-I inh 11, PrP 5UTR inh -16, TcdB GH inh 1, BioA inh 1 and FadD28 binding -2.
S=C(NN=Cc1ccccn1)N(Cc1ccccn1)Cc1ccccn1 was read as PfHsp40 yeast 1, Yp Topo-I inh 9, PrP 5UTR inh 24, TcdB GH inh -6 and FadD28 binding -2.
For CN(C)c1nc(SCc2ccc(Cl)cc2)nc2c1CCCC2 the results were PfHsp40 yeast 220*, Yp Topo-I inh 10, PrP 5UTR inh -9, BioA inh -1 and FadD28 binding -3.
For O=C(NC(=S)N1CCN(c2ccc(C(F)(F)F)cc2[N+](=O)[O-])CC1)c1cccs1 the results were PfHsp40 yeast 122*, Yp Topo-I inh -4, PrP 5UTR inh -10, BioA inh 5 and FadD28 binding 2.
Screening COc1ccc2c3c([nH]c2c1)[C@H](CO)N(Cc1nccs1)CC31CCN(C(=O)C2CCOCC2)CC1 returned TcdB GH inh 0.
For C[C@H](CO)N1C[C@H](C)[C@H](CN(C)C(=O)CN(C)C)Oc2cc(C3=CCCC3)ccc2S1(=O)=O the results were TcdB GH inh 0 and BioA inh 5.
For COc1ccc(C(=O)Nc2cccc(/C=C(\CCC(=O)O)c3nc4ccccc4s3)c2)cc1 the results were PfHsp40 yeast 0, Yp Topo-I inh 15, PrP 5UTR inh -12, TcdB GH inh 0, BioA inh 27 and FadD28 binding -5.
For O=C1c2ccccc2-n2c1nc1ccccc1c2=O the results were PfHsp40 yeast 58*, Yp Topo-I inh 2, PrP 5UTR inh -46, TcdB GH inh 1, BioA inh -1 and FadD28 binding 1.
O=C(NC(=S)Nc1ccc(CN2CCOCC2)cc1)c1ccco1 was read as PfHsp40 yeast -1, Yp Topo-I inh 6, PrP 5UTR inh -35, TcdB GH inh 0, BioA inh 0 and FadD28 binding 0.
CCOC(=O)N=Nc1c2ccccc2c2nc3no[nH]c3nc12 was read as PfHsp40 yeast 116*, Yp Topo-I inh 20, PrP 5UTR inh 21, TcdB GH inh -1, BioA inh -2 and FadD28 binding -1.
Screening C[C@H]1CN([C@@H](C)CO)C(=O)c2cccc(NC(=O)Nc3ccccc3)c2O[C@H]1CN(C)Cc1ccccc1 returned TcdB GH inh 0 and BioA inh 2.
`CCn1nnc(-c2ccccc2NC(=O)c2ccc(-n3cnnn3)cc2)n1` gave PfHsp40 yeast 71*, Yp Topo-I inh 7, PrP 5UTR inh -11, BioA inh 0 and FadD28 binding 1.
Cc1nc2ccccn2c1-c1csc(NCc2ccco2)n1 was read as PfHsp40 yeast 0, Yp Topo-I inh 11, PrP 5UTR inh -10, BioA inh 1 and FadD28 binding -2.
For Cc1ccc(NC(=O)C2COc3ccccc3O2)cc1 (stereo not given) the results were PfHsp40 yeast 2, Yp Topo-I inh 2, PrP 5UTR inh -82, TcdB GH inh 1, BioA inh 1 and FadD28 binding -1.
Screening COc1ccc(C(=O)Nc2ccc3c(c2)C(=O)N(C)[C@H]2CC[C@@H](CC(=O)NCC4CC4)O[C@H]2CO3)cc1 returned TcdB GH inh 0 and BioA inh 3.
Screening Oc1c(N=Nc2nn[nH]n2)ccc2ccccc12 returned TcdB GH inh 2 and FadD28 binding 30*.
O=C(Nc1ccc(Cl)cn1)c1cccc(S(=O)(=O)N2CCCCC2)c1 was read as PfHsp40 yeast 70*, Yp Topo-I inh 16, PrP 5UTR inh -12, TcdB GH inh 0, BioA inh -1 and FadD28 binding -5.
`Nc1ccc(-c2nc3ccc([N+](=O)[O-])cc3[nH]2)cc1` gave PfHsp40 yeast 0, Yp Topo-I inh -16, PrP 5UTR inh -76, TcdB GH inh 3 and FadD28 binding -3.
COc1ccc(NC(=O)N(C)C[C@@H]2OCCCC[C@H](C)Oc3ccc(NC(=O)Nc4c(C)noc4C)cc3C(=O)N([C@@H](C)CO)C[C@@H]2C)cc1 was read as TcdB GH inh -1 and BioA inh -2.
Screening Cc1ccccc1S(=O)(=O)N1CCCc2nc(-c3ccccc3)ccc21 returned TcdB GH inh 0.
For Clc1ccc(C2=NCCN2)cc1 the results were PfHsp40 yeast 221*, Yp Topo-I inh -8, PrP 5UTR inh -8, TcdB GH inh 1 and FadD28 binding -3.
Screening CC(=O)Nc1ccc2c(c1)Cc1cc(N3C(=O)C=CC3=O)ccc1-2 returned PfHsp40 yeast 668*, Yp Topo-I inh 10, PrP 5UTR inh -16, TcdB GH inh 1, BioA inh 0 and FadD28 binding -3.
`C[C@H](CO)N1C[C@H](C)[C@@H](CN(C)Cc2ccncc2)OCCCC[C@H](C)Oc2ccc(N(C)C)cc2C1=O` gave TcdB GH inh -14 and BioA inh 0.
For COC(=O)C1=NNC2(c3ccc(Cl)cc3)C(=O)N(c3ccccc3)C(=O)C12 (stereo not given) the results were PfHsp40 yeast -1, Yp Topo-I inh -6, PrP 5UTR inh -7, TcdB GH inh 1, BioA inh -2 and FadD28 binding 3.
O=C(/C=C/c1ccc(F)cc1)NCCCN1CCN(CCCNC(=O)/C=C/c2ccc(F)cc2)CC1 was read as PfHsp40 yeast 37*, Yp Topo-I inh 1, PrP 5UTR inh -6, TcdB GH inh 0 and FadD28 binding -3.

From PubChem
